Where “and” joins values, the source holds several entries; their conditions need not be identical. Identical values can stand only once. In all, about 5,500 compounds went through this assay and about 2,000 (36%) were called active. About 18% were inconclusive and are not listed. No stated cut-off is given here; in the data, active means normalized growth mostly below about 0.91 (no sharp cut-off); inconclusive means no clear call, values can overlap the other calls; inactive means mostly above about 0.92. The list shows a part of the results.
Assay: chemical genetic growth profiling, strain panel (AID 1159580);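 further: tested at 20 µM; growth read once vehicle control cultures reached saturation at 30 °C; 1 = growth at the plate median or of vehicle wells; lower values mean less growth of the strain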
Settings: growth OD

Measured: normalized growth

CCC1(C)CC(=O)NC1=O (stereo unspecified)
inactive: S. cerevisiae deletion strains, locus YJR075W, strain HOC1, active compounds read low 1.01 | S. cerevisiae deletion strains, locus YKL009W, strain mrt4, active compounds read low 1.03 | S. cerevisiae deletion strains, locus YKL068W, active compounds read low 1.01 | S. cerevisiae deletion strains, locus YKL085W, strain MDH1 (second series), active compounds read low 1.01 | S. cerevisiae deletion strains, locus YKL085W, strain MDH1, active compounds read low 1.01 | S. cerevisiae deletion strains, locus YKL160W, strain elf1, active compounds read low 0.992 | S. cerevisiae deletion strains, locus YKL190W, strain CNB1, active compounds read low 1.02 | S. cerevisiae deletion strains, locus YKR001C, strain vps1, active compounds read low 1.01 | S. cerevisiae deletion strains, locus YKR026C, strain gcn3, active compounds read low 0.979 | S. cerevisiae deletion strains, locus YKR091W, strain srl3, active compounds read low 0.972 | S. cerevisiae deletion strains, locus YLL001W, strain dnm1, active compounds read low 0.967 | S. cerevisiae deletion strains, locus YLL026W, active compounds read low 0.98 | S. cerevisiae deletion strains, locus YLL041C, strain sdh2, active compounds read low 0.995 | S. cerevisiae deletion strains, locus YLR027C, strain aat2, active compounds read low 0.975 | S. cerevisiae deletion strains, locus YLR039C, strain RIC1, active compounds read low 1.03 | S. cerevisiae deletion strains, locus YLR058C, strain SHM2, active compounds read low 1.02 | S. cerevisiae deletion strains, locus YLR102C, strain apc9, active compounds read low 1.01 | S. cerevisiae deletion strains, locus YLR113W, strain HOG1, active compounds read low 0.966 | S. cerevisiae deletion strains, locus YLR221C, strain rsa3, active compounds read low 0.987 | S. cerevisiae deletion strains, locus YLR258W, strain gsy2, active compounds read low 0.968 | S. cerevisiae deletion strains, locus YLR262C, strain YPT6 (second series), active compounds read low 0.977 | S. cerevisiae deletion strains, locus YLR262C, strain YPT6, active compounds read low 1.04 | S. cerevisiae deletion strains, locus YLR268W, strain sec22, active compounds read low 1.02 | S. cerevisiae deletion strains, locus YLR320W, strain mms22, active compounds read low 0.978 | S. cerevisiae deletion strains, locus YLR330W, strain CHS5, active compounds read low 1.01 | S. cerevisiae deletion strains, locus YLR342W, strain FKS1 (second series), active compounds read low 1.02 | S. cerevisiae deletion strains, locus YLR342W, strain FKS1, active compounds read low 0.988 | S. cerevisiae deletion strains, locus YLR357W, strain rsc2, active compounds read low 0.965 | S. cerevisiae deletion strains, locus YLR370C, strain arc18, active compounds read low 0.981 | S. cerevisiae deletion strains, locus YLR371W, strain rom2, active compounds read low 1.02 | S. cerevisiae deletion strains, locus YLR384C, strain iki3, active compounds read low 0.969 | S. cerevisiae deletion strains, locus YLR418C, strain cdc73, active compounds read low 1.02 | S. cerevisiae deletion strains, locus YML016C, strain PPZ1, active compounds read low 1.01 | S. cerevisiae deletion strains, locus YML032C, strain rad52, active compounds read low 1.01 | S. cerevisiae deletion strains, locus YML120C, strain ndi1, active compounds read low 0.977 | S. cerevisiae deletion strains, locus YML124C, strain tub3, active compounds read low 1.02 | S. cerevisiae deletion strains, locus YMR058W, strain fet3, active compounds read low 0.969 | S. cerevisiae deletion strains, locus YMR078C, strain ctf18, active compounds read low 1.02 | S. cerevisiae deletion strains, locus YMR125W, strain sto1, active compounds read low 0.97 | S. cerevisiae deletion strains, locus YMR129W, active compounds read low 0.979 | S. cerevisiae deletion strains, locus YMR205C, strain PFK2, active compounds read low 0.992 | S. cerevisiae deletion strains, locus YMR223W, strain ubp8, active compounds read low 1.02 | S. cerevisiae deletion strains, locus YMR231W, strain pep5, active compounds read low 0.983 | S. cerevisiae deletion strains, locus YMR263W, strain SAP30, active compounds read low 1.01 | S. cerevisiae deletion strains, locus YMR307W, strain GAS1, active compounds read low 1.04 | S. cerevisiae deletion strains, locus YNL067W, strain RPL9B, active compounds read low 1.01 | S. cerevisiae deletion strains, locus YNL071W, strain lat1, active compounds read low 0.96 | S. cerevisiae deletion strains, locus YNL128W, strain TEP1, active compounds read low 1.04 | S. cerevisiae deletion strains, locus YNL153C, strain GIM3, active compounds read low 1.01 | S. cerevisiae deletion strains, locus YNL175C, strain NOP13, active compounds read low 0.993 | S. cerevisiae deletion strains, locus YNL183C, strain NPR1, active compounds read low 0.906 | S. cerevisiae deletion strains, locus YNL197C, strain WHI3, active compounds read low 0.999 | S. cerevisiae deletion strains, locus YNL209W, strain ssb2, active compounds read low 0.969 | S. cerevisiae deletion strains, locus YNL224C, strain SQS1, active compounds read low 0.975 | S. cerevisiae deletion strains, locus YNL233W, strain BNI4, active compounds read low 1 | S. cerevisiae deletion strains, locus YNL248C, strain rpa49, active compounds read low 0.993 | S. cerevisiae deletion strains, locus YNL250W, strain rad50, active compounds read low 1.01 | S. cerevisiae deletion strains, locus YNL271C, strain bni1, active compounds read low 1.03 | S. cerevisiae deletion strains, locus YNL298W, strain CLA4, active compounds read low 1.02 | S. cerevisiae deletion strains, locus YNL307C, strain MCK1, active compounds read low 1.02 | S. cerevisiae deletion strains, locus YNL322C, strain KRE1 (second series), active compounds read low 0.982 | S. cerevisiae deletion strains, locus YNL322C, strain KRE1, active compounds read low 1.01 and 1.02 | S. cerevisiae deletion strains, locus YNR049C, strain mso1, active compounds read low 0.969 | S. cerevisiae deletion strains, locus YNR052C, strain pop2, active compounds read low 1.02 | S. cerevisiae deletion strains, locus YOL006C, strain TOP1, active compounds read low 0.992 | S. cerevisiae deletion strains, locus YOL012C, strain htz1 0.885 | S. cerevisiae deletion strains, locus YOL147C, strain pex11, active compounds read low 1.01 | S. cerevisiae deletion strains, locus YOR001W, strain rrp6, active compounds read low 0.98 | S. cerevisiae deletion strains, locus YOR061W, strain CKA2, active compounds read low 1.01 | S. cerevisiae deletion strains, locus YOR069W, strain VPS5, active compounds read low 1.01 | S. cerevisiae deletion strains, locus YOR070C, strain gyp1, active compounds read low 1.01 | S. cerevisiae deletion strains, locus YOR080W, strain dia2, active compounds read low 0.976 | S. cerevisiae deletion strains, locus YOR083W, strain WHI5 (second series), active compounds read low 1 | S. cerevisiae deletion strains, locus YOR083W, strain WHI5, active compounds read low 0.976 | S. cerevisiae deletion strains, locus YOR106W, strain vam3, active compounds read low 0.959 | S. cerevisiae deletion strains, locus YOR136W, strain idh2, active compounds read low 1.02 | S. cerevisiae deletion strains, locus YOR144C, strain elg1, active compounds read low 1.01 | S. cerevisiae deletion strains, locus YOR184W, strain ser1, active compounds read low 1.01 | S. cerevisiae deletion strains, locus YOR231W, strain MKK1, active compounds read low 0.977 | S. cerevisiae deletion strains, locus YOR265W, strain rbl2, active compounds read low 0.978 | S. cerevisiae deletion strains, locus YOR270C, strain vph1, active compounds read low 0.984 | S. cerevisiae deletion strains, locus YOR290C, strain snf2, active compounds read low 0.963 | S. cerevisiae deletion strains, locus YOR316C, strain cot1, active compounds read low 1.02 | S. cerevisiae deletion strains, locus YPL051W, strain arl3, active compounds read low 0.987 | S. cerevisiae deletion strains, locus YPL055C, strain LGE1, active compounds read low 0.988 and 1.06 | S. cerevisiae deletion strains, locus YPL078C, strain atp4, active compounds read low 0.97 | S. cerevisiae deletion strains, locus YPL106C, strain sse1, active compounds read low 1.01 | S. cerevisiae deletion strains, locus YPL240C, strain hsp82, active compounds read low 0.973 | S. cerevisiae deletion strains, locus YPL241C, strain CIN2, active compounds read low 1.01 | S. cerevisiae deletion strains, locus YPL256C, strain CLN2, active compounds read low 0.956 | S. cerevisiae deletion strains, locus YPR119W, strain clb2, active compounds read low 1.01 | S. cerevisiae deletion strains, locus YPR141C, strain kar3, active compounds read low 1.02 | S. cerevisiae deletion strains, locus YPR163C, strain tif3, active compounds read low 1.02 | S. cerevisiae deletion strains, locus YPR167C, strain met16, active compounds read low 1.02 | S. cerevisiae deletion strains, strain wtn01, active compounds read low 1.02 | S. cerevisiae strains, strain wild type, active compounds read low 1.01

Reference: PubChem BioAssay AID1159580 (chemical genetic matrix, 2015)
